Assay outcomes: PubChem, National Center for Advancing Translational Sciences (NCATS)
HT1080NT lethal: kills 2HG-producing HT-1080-NT fibrosarcoma cells | HT-1080-NT fibrosarcoma viability, CellTiter-Glo ATP luminescence, 48 h | Potency, µM (highest dose often 46.1 µM), inactives show at the top dose activity, negative = less viability, most hits filed as cytotoxic | actives 1.6% (n = 360,000);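 also: NT is the 2HG producing partner of a matched IDH1 knockdown line; potency is read from the fitted curve at half-maximal effect; 0% = DMSO-treated cells and -100% = media-only wells without cells; nearly all actives have a fitted effect of over 55% in size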
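HT-1080-NT fibrosarcoma cells (2HG-overproducing), 750 cells/well in RPMI with 5% FBS, dosed after 2 h and incubated 48 h at 37C. CellTiter-Glo luminescence normalized to DMSO and no-cell wells; concentration-response curves fitted and classed.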
IL1B secr inh: inhibitors of inflammasome signaling (IL-1 beta secretion) | THP-1 LPS/ATP IL-1B secretion, AlphaLISA, 16 h; hits give low values | actives 4.7% (n = 360,000) | activity change, % at 57.5 µM; in the data active = activity change below about -50%; inconclusive = mostly about -30% to -49%
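THP-1 cells pretreated 1 hr with compounds (up to 57.5 uM final), then stimulated with LPS (250 ng/mL final) plus ATP (1.25 mM final); secreted IL-1B measured by AlphaLISA after 16 hr, decreased signal indicating inhibition.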
TDP1 cell CPT: DT40-hTDP1 cell growth loss with CPT | chicken DT40 Tdp1-/-;hTDP1 cells + 20 nM CPT, ATP luminescence, 48 h | Potency, µM (top dose mostly 46.2 µM), for inactives: top-dose activity change, negative = growth inhibition, usual class: inhibitors | actives 12% (n = 420,000); also: potency is read from the fitted curve at half-maximal effect; nearly all actives have a fitted effect of over 55% in size
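Chicken DT40 Tdp1-/- cells complemented with human TDP1, 400 cells/well, exposed to compounds plus 20 nM camptothecin for at least 48 h at 37 C; viability read as ATP content by CellTiter-Glo luminescence.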
HT1080 IDH1KD tx: HT-1080 IDH1 knockdown cell toxicity (counter line) | HT-1080 IDH1 knockdown viability, ATP luminescence, 48 h | Potency, µM (doses to about 46.1 µM), for the others: top-dose activity, negative = toxicity, usual class: cytotoxic | actives 2% (n = 360,000);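 also: potency is read from the fitted curve at half-maximal effect; 0% = DMSO wells and -100% = cell-free medium wells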
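% activity derives from luminescence (CellTiter-Glo), normalised to DMSO and no-cell wells. HT-1080-IDH1KD cells, 750/well, had 48 h compound exposure at 37 °C.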
DT40 TDP1 no CPT: qHTS for Inhibitors of human tyrosyl-DNA phosphodiesterase 1 (TDP1): qHTS in cells in absence of CPT | DT40 Tdp1-/- hTDP1 cells, no CPT, ATP luminescence, 48 h | Potency, µM (series often up to 46.2 µM), without a hit: at the top dose activity change, negative = growth inhibition, most hits filed as inhibitors | actives 15% (n = 420,000) | AID 686978, 2013; also: potency is read from the fitted curve at half-maximal effect; nearly all actives have a fitted effect of over 55% in size
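Cells were dispensed at 400 per well, compounds added by pin tool, plates incubated ≥48 hr at 37 °C, then CellTiter-Glo added for 30 min at room temperature before luminescence reading. Line: DT40 Tdp1-/- complemented with hTDP1; camptothecin omitted.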
Starred values were filed as active, the others as inactive; i = inactive; ? = inconclusive; · = no result given; ! = not active in a repeat; [ ] = another dose, or the depositor's remark. Hits are enriched below; roughly 19% of the tested compounds scored in any of these assays. Unless noted, calls follow the shape of the dose curve; as a rule, active = well fitted curve in the direction sought with a large enough effect; inconclusive = small, poorly fitted or top-dose-only effect, or another doubt; inactive = no such curve, though single readings can be large; an effect the other way counts as inactive or inconclusive. Unless noted, % is scaled to controls: 0 for no effect and ±100 for the full control effect.

SMILES | HT1080NT lethal | IL1B secr inh | TDP1 cell CPT | HT1080 IDH1KD tx | DT40 TDP1 no CPT
CCOc1ccc(Br)cc1C1C(C(=O)OC)=C(N)Oc2cc(N(C)C)ccc21 (stereo unspecified) | 11.6µM* | 30.4 | 5.17µM* | 14.6µM* | ?
O=C(NC1CCCCC1)C1Cc2ccccc2CN1S(=O)(=O)c1ccc(F)cc1 (stereo unspecified) | 2.2% | 1.0 | -7.1% | -9.9% | ?
COCc1ccc(C(=O)N2CCCC(CCC(=O)NCc3ccccc3F)C2)o1 (stereo unspecified) | 14.6µM* | 41.6 | 3.66µM* | ? | 2.91µM*
COC(=O)c1ccc(COc2cccc3c2CCN(Cc2ccccc2)C3=O)o1 | -10.1% | -3.2 | ? | -15.4% | ?
CCOC(=O)C1CCCN(C(=S)Nc2ccc(Nc3ccccc3)cc2)C1 (stereo unspecified) | -16.2% | -96.4* | ? | -2.2% | 23.1µM*
COc1ccc(C2=NN(C3=NN=C(N)Cc4ncnn43)C(O)(C(F)(F)F)C2)cc1 (stereo unspecified) | 22.7% | -12.2 | 15.5% | 0.0% | 9.1%
CCOc1cc(N2CCOCC2)c(OCC)cc1NC(=O)[C@H](C)N1C(=O)C2CC=CCC2C1=O (stereo partly specified) | 9.2% | 28.3 | -3.4% | 10.2% | 11.6µM*
O=C(Nc1ccc(N2CCN(C(=O)c3ccc(Cl)cc3)CC2)cc1)c1ccc(Br)o1 | -1.4% | -69.0* | ? | -14.3% | ?
c1ccc(-c2cc(NCCN3CCCCC3)c3ccccc3n2)cc1 | 20.6µM* | -99.3* | 23.1µM* | 20.6µM* | 16.4µM*
Cc1ccc(C(=O)C=CNNC(=O)c2ccccc2)cc1 | -1.3% | 6.1 | ? | -0.3% | ?
Cc1ccc(-n2nc3c(N4CCC(C(=O)NC(C)C)CC4)nnc(C)c3c2C)cc1 | · | · | -16.3% | · | -6.0%
O=C1C(=NO)CCc2ccccc21 | -14.7% | -77.9* | 20.6µM* | ? | 20.6µM*
CCc1nc2nc(C)c(NS(=O)(=O)c3ccc(C4CCCCC4)cc3)c(=O)n2[nH]1 | 0.3% | 20.4 | 6.9% | -1.4% | -2.3%
Cc1ccccc1-c1cnc(-c2ccncc2)nc1C1CCCN(Cc2ccccc2O)C1 (stereo unspecified) | · | · | -5.1%[9.04 µM] | · | ?
Cc1nc2c(OCc3ccc(C(F)(F)F)cc3)cccn2c1N(C)C(=O)CCC1CCCC1 | ? | -11.1 | ? | ? | ?
CCOc1cc(/C=N/NC(=O)C(=O)N2CCCC2)ccc1O | 5.7% | 35.9 | 4.8% | 9.1% | -3.2%
CCOc1ccc(NC(=O)C2C(c3ccccc3)C2(Cl)Cl)cc1 (stereo unspecified) | -10.7% | -8.7 | ? | -4.1% | 23.1µM*
CSc1ncnc2c1ncn2CCCN[C@H](C)c1cccc2ccccc12 | -13.2% | -13.5 | -28.4% | -12.2% | ?
O=C1CN(C(=O)/C=C/c2ccco2)c2ccccc2N1 | -6.7% | 59.5 | -9.1% | -6.0% | ?
Cc1nnc(SCC(=O)Nc2ccccc2)c2ccccc12 | 3.4% | -101.8* | -6.5% | -0.9% | ?
CSCCC(NC(=O)c1ccc(Cl)cc1Cl)C(=O)N(C)Cc1nc2ccccc2c(=O)[nH]1 (stereo unspecified) | -17.5% | -7.2 | ? | -6.8% | -21.6%
Cc1ccc(SC(=O)COc2ccccc2C)cc1 | 5.8% | -29.7 | 13µM* | 10.0% | ?
COc1cccc(-c2nc3c(c(SCC(=O)N4CCOCC4)n2)Cc2c(CO)cnc(C)c2O3)c1 | -13.0% | -13.9 | 20.6µM* | -20.6% | 4.11µM*
O=C(COc1ccc([N+](=O)[O-])cc1)NNC(=O)C1COc2ccccc2O1 (stereo unspecified) | 4.4% | 15.3 | -2.6% | 6.8% | -18.7%
Cc1cccc(OCCNc2ccc(C(F)(F)F)cc2[N+](=O)[O-])c1 | 25.8% | -12.8 | 3.6% | 22.6% | -10.6%
SMILES | HT1080NT lethal | IL1B secr inh | TDP1 cell CPT | HT1080 IDH1KD tx | DT40 TDP1 no CPT
O=C(Cn1ncc2c(=O)oc3ccccc3c21)NCc1ccc(Cl)cc1 | · | · | -1.0% | · | -5.9%
Cc1ccccc1NC(=O)C1CCCN1C(=O)NC1CCCCC1 (stereo unspecified) | 9.9% | 4.2 | 0.9% | -4.7% | -2.9%
Clc1ccc(CSc2nc3ccncc3[nH]2)cc1 | -22.1% | 15.6 | ? | ? | ?
COc1ccccc1-n1c2nc3ccccc3nc2c2c(=O)n(-c3cc(C)cc(C)c3)cnc21 | 6.0% | -94.6* | 3.66µM* | -1.1% | ?
O=C(NCc1cccc(Cl)c1)C1Cc2c(-c3ccccc3Oc3ccccc3)ccnc2O1 (stereo unspecified) | ? | -11.7 | 23.1µM* | ? | ?
Cc1cccc(C)c1Nc1c(-c2ccsc2)nc2ccc(Cl)cn12 | · | · | ? | · | 7.31µM*
COc1ccc(-c2cc3nc(NCc4ccc(NC(C)=O)cc4)n(C)c(=O)c3s2)cc1OC | 19.7% | 4.3 | -0.3% | 11.7% | -1.1%
CCN1C(=O)C(CC(=O)Nc2ccc(OC)cc2)N(CCCN2CCN(c3ccc(OC)cc3)CC2)C1=S (stereo unspecified) | ? | -29.9 | 20.6µM* | -28.2% | 16.4µM*
CCNCC(=O)N1c2ccccc2CCc2ccc(NC(=O)OC(C)C)cc21 | -25.4% | -66.2* | ? | -16.9% | 16.4µM*
CC(C)(C)c1ccc(CC(=O)N2CCC2(C)C(=O)NS(=O)(=O)c2ccc(Cl)s2)cc1 (stereo unspecified) | 0.0% | 0.0 | 8.0% | 0.9% | -3.1%
COc1cccc(CN2C(=O)NC(C)(C3CCN(Cc4cnn(C)c4C)CC3)C2=O)c1OC (stereo unspecified) | · | · | 3.7% | · | 0.2%
C/C(=N\Nc1ccc([N+](=O)[O-])cc1)c1cc2ccccc2o1 | -24.4% | 28.0 | -22.5% | -22.2% | ?
O=C1C(=O)c2ccccc2C(O)=C1C1CCC(c2ccc(Cl)cc2)CC1 (stereo unspecified) | ? | 4.8 | ? | 14.5% | 2.31µM*!
CCOc1ccc(NC(=O)CSc2nnc3scc(-c4ccccc4)n23)cc1 | · | · | -23.3% | · | ?
Cc1csc(NC(=O)c2ccc(Cl)cc2[N+](=O)[O-])n1 | -20.3% | 0.0 | -13.3% | -25.2% | ?
CC(C)=NNc1cnnc2ccc([N+](=O)[O-])cc12 | -25.0% | 33.0 | 13µM* | -13.5% | 13µM*
O=C(CN1CCC(NC(=O)Nc2ccc(F)cc2)CC1)Nc1ccccc1[N+](=O)[O-] | -10.5% | 14.9 | ? | -9.0% | 20.6µM*
